Source: PubChem BioAssay (National Center for Advancing Translational Sciences (NCATS))
HepG2 tox – counter-screen for TGF-b inhibitors: cytotoxicity in HepG2 cells. Potency, µM (top dose mostly 46.1 µM), for the others: at the highest dose activity change, negative = cytotoxicity, most hits filed as cytotoxic. AID 588856. actives 0.76% (n = 410,000). HepG2 CAGA-GFP viability, ATP luminescence, 18 h; also: potency is read from the fitted curve at half-maximal effect
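HepG2 CAGA-GFP cells (1000/well, DMEM with 1% FBS) received compound, then TGF-beta at 500 pg/mL final, and were incubated 18 hours at 37 degrees C. Viability was read by CellTiter-Glo luminescence. Media-only wells were set as complete cell-killing and DMSO as no toxicity.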
HT1080 IDH1KD tx – toxicity to HT-1080 IDH1 knockdown cells (counter line) | Potency, µM (top dose mostly 46.1 µM), inactives show top-dose activity, negative = toxicity, actives largely listed as cytotoxic | HT-1080 IDH1 knockdown viability, ATP luminescence, 48 h | actives 2% (n = 360,000);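 also: potency is read from the fitted curve at half-maximal effect; 0% = DMSO wells and -100% = cell-free medium wells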
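Using the IDH1-knockdown HT-1080 line run in the same batch and compound series as the NT line, viability after 48 h at 37 °C was determined by CellTiter-Glo luminescence and expressed as % activity.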
Giardia killer – kills Giardia lamblia. AID 540267. activity change, % at 7.66 µM, hits read low. actives 0.15% (n = 340,000). Giardia lamblia trophozoite viability; in the data active = activity change below about -80%; inconclusive = between about -30% and that limit;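 also: parasites exposed to compound for two days anaerobically before the ATP read; % is scaled to controls: 0 for no effect and ±100 for the full control effect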
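Luminescent ATP signal served as the viability read-out, measured 15-30 min after adding ATP detection reagent to trophozoites that had been incubated with compounds for 48 hrs at 37 deg C anaerobically at 100 cells/well.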
IL-1B inflam inh – inflammasome signaling inhibition, IL-1 beta readout. THP-1 LPS/ATP IL-1B secretion, AlphaLISA, 16 h; stronger effect = lower value. activity change, % at 57.5 µM. actives 4.7% (n = 360,000). AID 743279; in the data active = activity change below about -50%; inconclusive = mostly about -30% to -49%; also: % is scaled to controls: 0 for no effect and ±100 for the full control effect
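Secreted IL-1B measured by AlphaLISA bead assay after 16 h compound exposure of THP-1 cells; compounds (final up to 57.5 uM) added 1 h before LPS (250 ng/mL) and ATP (1.25 mM) stimulation; lower signal means less secretion.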
TGFb SMAD3 inh – blocks TGF-b signaling; HepG2 CAGA-GFP TGF-b/SMAD3 reporter, GFP fluorescence, 18 h; TGF-beta stimulated, 500 pg/mL final; AID 588855; actives 1.2% (n = 410,000); Potency, µM (highest dose often 46.1 µM), for the others: at the top dose activity, negative = inhibition, hits mostly inhibitors; also: potency is read from the fitted curve at half-maximal effect; % is scaled to controls: 0 for no effect and ±100 for the full control effect; nearly all actives have a fitted effect of over 65% in size
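Per well, imaged GFP fluorescence of HEPG2 CAGA-GFP cells gives the signal; cells get compound, then TGF-beta (500 pg/mL final), 18 h at 37 degrees C; %Activity versus -TGF-beta and +DMSO controls.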
HT1080-NT tox – kills 2HG-producing HT-1080-NT fibrosarcoma cells; HT-1080-NT fibrosarcoma viability, CellTiter-Glo ATP luminescence, 48 h; AID 686970; Potency, µM (top dose mostly 46.1 µM), without a hit: top-dose activity, negative = less viability, actives largely listed as cytotoxic; actives 1.6% (n = 360,000);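 also: NT is the 2HG producing partner of a matched IDH1 knockdown line; potency is read from the fitted curve at half-maximal effect; 0% = DMSO-treated cells and -100% = media-only wells without cells; nearly all actives have a fitted effect of over 55% in size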
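750 cells/well, RPMI + 5% FBS; 2 h settle, compound pin-transfer, 48 h at 37 degrees C. CellTiter-Glo 10 min RT, luminescence. Normalized to DMSO and media-only wells.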
Starred values were filed as active, the others as inactive; ? = inconclusive; . = no result shown; [ ] = another dose, or the depositor's remark. Rows were chosen to be rich in hits. Some 6.5% of all compounds tested hit in one or more screens of this group. Unless noted, calls follow the shape of the dose curve; as a rule, active = well fitted curve in the direction sought with a large enough effect; inconclusive = small, poorly fitted or top-dose-only effect, or another doubt; inactive = no such curve, though single readings can be large; an effect the other way counts as inactive or inconclusive.

SMILES | HepG2 tox | HT1080 IDH1KD tx | Giardia killer | IL-1B inflam inh | TGFb SMAD3 inh | HT1080-NT tox
CC(=O)NC1=NN(C(C)=O)C(c2ccc(C(C)C)cc2)S1 (configuration not stated) | -0.2% | -1.4% | 6.4 | 12.3 | 30.3% | 3.9%
C(=N\Nc1nc(Nc2ccccc2)nc(Nc2ccccc2)n1)/c1ccncc1 | 12.6µM* | 0.9% | 1.7 | -14.4 | ? | -18.5%
CCOc1ccc(/C=C/c2nc(C#N)c(NCCCOC)o2)cc1 | -1.7% | ? | 4.3 | -1.8 | 11.6% | ?
C/C(=N\NC(=O)c1cccc2ccccc12)c1ccccn1 | -10.8% | ? | 25.8 | -106.6* | 3.16µM* | ?
N#C/C(=C/c1ccco1)C(N)=S | -25.7% | 0.0% | 4.5 | 1.8 | -0.7% | ?
O=S(=O)(c1ccc2ccccc2c1)N1CCN(C(=S)Nc2ccc(F)c(Cl)c2)CC1 | -0.8% | ? | 1.6 | -69.0* | ? | -21.7%
O=C(N/N=C/c1ccccc1Cl)c1[nH]c2ccc(Br)cc2c1-c1ccccc1 | -26.5% | 0.461µM* | -9.3 | 55.8 | 84.1% | 0.517µM*
Cc1ccc(OCCn2c(-c3ccc(Cl)cc3)nc3ccccc3c2=O)c(C)c1 | -19.1% | . | . | . | 9.8% | .
Cc1ccc(S(=O)(=O)CCc2nnc(NC(=O)CCl)s2)cc1C | -44.8% | 14.6µM* | -9.8 | -100.4* | -22.9% | ?
COc1cccc(NC(=O)CSc2nnc3c(n2)[nH]c2ccc(C)cc23)c1 | 6.6% | 12.2% | -12.9 | -6.8 | 11.0% | 3.2%
CC(=O)c1ccc(C(=O)N(CCCN(C)C)c2nc3c(C)c(C)ccc3s2)cc1 | -56.5% | . | . | . | ? | .
COC1=C(Nc2ccccc2)C(=O)c2ccccc2C1=O | -95.1% | 13µM* | -2.1 | ? | 15.8µM* | ?
CCN1C(=O)[C@H]2[C@@H](c3ccc(Cl)cc3)N3C(=O)CN(Cc4ccccc4)C(=O)[C@@]3(C)[C@H]2C1=O | 20.2% | 9.8% | -5.3 | 20.0 | 15.4% | 9.9%
CCC(=O)NNc1ccc(Br)cc1 | 0.0% | 4.11µM* | 5.3 | -8.4 | -7.6% | 3.66µM*
CC(NC(=O)C1CCC(=O)N1Cc1ccc(F)cc1)c1ccc2c(c1)OCCO2 (configuration not stated) | -12.5% | 3.7% | 0.8 | -3.9 | -8.5% | -9.3%
O=c1[nH][nH]c2c1[C@H](CCc1cccc(Cl)c1)O[C@H](C1CC1)C2 | . | 4.7% | . | -18.5 | . | 16.6%
CCC(=O)Nc1cccc(C(=O)/C=C/c2cccs2)c1 | -34.5% | -10.3% | -29.9 | -94.5* | ? | -6.7%
Cn1c(N)c(C(=O)COC(=O)c2ccccc2C(=O)c2ccc(Cl)c([N+](=O)[O-])c2)c(=O)n(C)c1=O | -6.8% | ? | 2.0 | -98.9* | ? | ?
COCC(=O)Nc1cccc(C(F)(F)F)c1 | 0.5% | -2.7% | 4.5 | 27.8 | 10.3% | -0.5%
Oc1[nH]c2ccccc2c1C=Nc1ccc2c(c1)OCCO2 | -27.5% | 4.9% | -23.1 | -89.8* | -3.0% | -0.9%
Cc1cc2ncn(/N=C/c3ccc([N+](=O)[O-])o3)c2cc1C | 12.6µM* | 7.94µM* | ? | ? | 2.51µM* | -6.4%
O=C(Nc1nccs1)c1ccc(N2C(=O)C3CCCCC3C2=O)cc1 (configuration not stated) | -1.0% | 0.6% | -5.4 | -8.3 | ? | 2.7%
COCCNC(=S)N=Nc1c(O)[nH]c2ccc([N+](=O)[O-])cc12 | 16.5% | 25.9µM* | 4.7 | 16.5 | 7.5% | 2.6%
Cc1ccc2nc3cc([N+](=O)[O-])cc([N+](=O)[O-])c3cc2c1 | -18.1% | -12.7% | -13.7 | -72.7* | 7.1% | 3.6%
CCC(C)Sc1ccc(-c2nc3ccc(C)cn3c2NCc2ccccc2)cc1OC (configuration not stated) | -53.9% | ? | -1.4 | -99.6* | ? | ?
SMILES | HepG2 tox | HT1080 IDH1KD tx | Giardia killer | IL-1B inflam inh | TGFb SMAD3 inh | HT1080-NT tox
CC1(C)Cc2c(sc3nc(-c4cccs4)n(N)c(=O)c23)CO1 | -8.8% | ? | -7.1 | -12.1 | -16.8% | ?
COc1ccc(N=NC2=C(O)CC(C)(C)CC2=O)c(OC)c1 | -16.0% | 14.3% | -2.6 | 14.2 | -4.0% | 10.8%
Cc1ccc(C)c(OCCC(=O)N2CCN(S(=O)(=O)c3ccc([N+](=O)[O-])cc3)CC2)c1 | -2.1% | -0.1% | 17.4 | 25.5 | -1.5% | -1.7%
CCOc1ccccc1NC(=O)c1cc(-c2ccccn2)nc2ccccc12 | -0.9% | -0.4% | 11.0 | ? | 7.7% | 18.4%
CCCC(CCC(=O)Nc1cc([N+](=O)[O-])ccc1O)C(=O)O (configuration not stated) | -1.7% | 4.0% | 5.9 | 7.0 | -12.0% | -7.0%
CN(c1ccccc1)S(=O)(=O)c1ccc(NC(=O)c2ccc(-c3ccccc3)cc2)cc1 | -0.6% | -9.2% | -4.0 | -7.4 | -19.3% | ?
Cc1cc(C)cc(Oc2ccc(-c3nnc(-c4ccccc4)o3)cc2[N+](=O)[O-])c1 | -6.7% | 29.1% | -6.7 | 2.3 | ? | 27.5%
COC(=O)c1cccc(OCCCN2CCC(C(O)(c3ccccc3)c3ccccc3)CC2)c1 | . | 16.4µM* | . | 0.0 | . | ?
CCc1nc2ccc(C(=O)Nc3cc(-c4ccccc4)ccc3OC)cn2c1N(C)Cc1ccc(OC)cc1 | -20.1% | -17.2% | . | ? | 18.6% | -18.3%
COc1ccccc1NC(=O)CSc1nccc(=O)[nH]1 | -5.8% | 4.0% | 7.2 | 20.3 | ? | 13.6%
COc1ccc(-c2nc(C#N)c(N3CCC(C)CC3)o2)cc1 | -22.9% | 28.4% | 18.9 | -51.8* | -9.8% | 12.9%
Cc1nc(N/N=C/c2cccc(F)c2)cc(N2CCOCC2)n1 | -18.1% | -1.4% | 8.0 | -96.7* | 69.9% | -0.8%
CCCCNC(=S)NC(=O)c1ccc([N+](=O)[O-])cc1 | -6.0% | -5.1% | 2.6 | -2.3 | 6.2% | 11.6%
COc1cc(/C=C2\C(=O)ON=C2c2ccccc2)cc(Br)c1O | -56.7% | ? | -4.7 | -29.4 | ? | 16.4µM*
CCC(CC)C(=O)N(CCc1ccc(OC)cc1)Cc1nc2ccccc2c(=O)[nH]1 | -29.6% | 7.08µM* | ? | -53.8* | ? | ?
CNC(=O)c1ccc(Nc2nc(-c3ccccc3)nc3ccccc23)cc1 | -45.7% | 18.4µM* | 16.9 | -89.8* | 8.9% | 18.4µM*
COc1ccc(/C=C/C(=O)NC(=S)NNC(=O)Cc2cccs2)cc1 | -6.7% | 16.4µM* | 0.7 | 70.6 | ? | 14.6µM*
